{"source": "paper PMC7862700", "about": "“An all-to-all approach to the identification of sequence-specific readers for epigenetic DNA modifications on cytosine”", "assay_in_all_cases": "DAPPL (digital affinity profiling via proximity ligation, sequencing); 10 mM Tris-HCl pH 7.5, 50 mM NaCl, 1 mM DTT, 4% glycerol, room temperature, 30 min; GST-TFs on glutathione beads, 16-mer random dsDNA library, 0.1% formaldehyde crosslink after washing; high values mean tight binding", "key": {"[1]": {"target": "T1, FEV (Homo sapiens, UniProt Q99581 1-238)", "T1 sequence": "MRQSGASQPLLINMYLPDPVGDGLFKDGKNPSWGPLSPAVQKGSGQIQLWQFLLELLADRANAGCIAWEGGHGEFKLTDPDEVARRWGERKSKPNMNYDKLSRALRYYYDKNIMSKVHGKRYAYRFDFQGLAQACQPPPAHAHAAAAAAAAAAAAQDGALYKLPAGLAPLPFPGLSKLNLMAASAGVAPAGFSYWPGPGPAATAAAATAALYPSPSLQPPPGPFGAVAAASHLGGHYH", "conditions": "protein: recombinant; tags: N-terminal GST; dsDNA, one strand shown", "procedure,_shortened": "(§1)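 Binding signal is given per hexamer as its read frequency for a factor divided by its frequency in the tag-only sample. GST-fused human transcription factors were expressed in yeast, captured on glutathione beads, barcoded with DNA and pooled with that sample, then incubated with 200 nmole of a 16-mer random double-stranded DNA library in Tris/NaCl/DTT/glycerol buffer for 30 min at room temperature. The pools were then washed, crosslinked, proximity-ligated, amplified by PCR and sequenced on an Illumina NextSeq500.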"}, "[2]": {"target": "ETV5 (Homo sapiens, UniProt P41161 1-510)", "sequence (P41161 whole entry)": "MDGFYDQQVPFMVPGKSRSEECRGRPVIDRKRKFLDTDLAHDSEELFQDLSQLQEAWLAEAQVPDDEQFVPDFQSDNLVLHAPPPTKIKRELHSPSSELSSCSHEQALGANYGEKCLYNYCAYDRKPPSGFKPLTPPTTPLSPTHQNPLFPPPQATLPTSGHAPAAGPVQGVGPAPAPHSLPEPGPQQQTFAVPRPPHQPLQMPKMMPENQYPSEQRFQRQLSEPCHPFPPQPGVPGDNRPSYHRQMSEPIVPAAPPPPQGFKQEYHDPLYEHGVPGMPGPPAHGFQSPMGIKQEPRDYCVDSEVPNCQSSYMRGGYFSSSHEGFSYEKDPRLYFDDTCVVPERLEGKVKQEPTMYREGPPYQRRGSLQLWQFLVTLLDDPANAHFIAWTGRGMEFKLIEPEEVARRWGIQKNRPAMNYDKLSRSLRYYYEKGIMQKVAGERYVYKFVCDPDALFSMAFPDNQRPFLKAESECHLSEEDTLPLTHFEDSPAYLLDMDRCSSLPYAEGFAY", "conditions": "protein: recombinant; tags: N-terminal GST; dsDNA, one strand shown", "procedure,_shortened": "as §1"}, "[3]": {"target": "HSF1 (Homo sapiens, UniProt Q00613 1-529)", "sequence (Q00613 whole entry)": "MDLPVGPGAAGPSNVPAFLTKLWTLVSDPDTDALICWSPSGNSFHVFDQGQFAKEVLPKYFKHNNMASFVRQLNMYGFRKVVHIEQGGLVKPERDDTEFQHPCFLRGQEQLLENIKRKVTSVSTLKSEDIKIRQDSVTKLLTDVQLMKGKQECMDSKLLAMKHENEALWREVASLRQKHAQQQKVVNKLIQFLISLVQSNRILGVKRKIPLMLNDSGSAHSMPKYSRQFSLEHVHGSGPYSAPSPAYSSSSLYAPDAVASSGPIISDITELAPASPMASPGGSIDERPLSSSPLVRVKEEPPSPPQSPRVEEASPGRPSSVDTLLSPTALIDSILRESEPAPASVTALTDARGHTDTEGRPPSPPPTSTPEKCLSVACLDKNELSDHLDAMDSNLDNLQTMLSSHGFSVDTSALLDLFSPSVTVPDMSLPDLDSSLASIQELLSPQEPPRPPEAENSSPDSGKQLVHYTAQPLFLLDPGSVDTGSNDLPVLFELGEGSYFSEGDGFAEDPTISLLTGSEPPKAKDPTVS", "conditions": "protein: recombinant; tags: N-terminal GST; chain copies: 3; dsDNA, one strand shown", "procedure,_shortened": "as §1"}, "[4]": {"target": "T2, SPIC (Homo sapiens, UniProt Q8N5J4 1-248)", "T2 sequence": "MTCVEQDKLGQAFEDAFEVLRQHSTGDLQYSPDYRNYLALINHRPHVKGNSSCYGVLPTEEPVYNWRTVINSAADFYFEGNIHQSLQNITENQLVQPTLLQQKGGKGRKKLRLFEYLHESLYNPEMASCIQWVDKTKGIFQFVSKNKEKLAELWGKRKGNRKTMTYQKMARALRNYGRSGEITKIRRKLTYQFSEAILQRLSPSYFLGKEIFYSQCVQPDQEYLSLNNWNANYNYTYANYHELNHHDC", "conditions": "protein: recombinant; tags: N-terminal GST; dsDNA, one strand shown", "procedure,_shortened": "as §1"}, "[5]": {"target": "ELF4 (Homo sapiens, UniProt Q99607 1-663)", "sequence (Q99607 whole entry)": "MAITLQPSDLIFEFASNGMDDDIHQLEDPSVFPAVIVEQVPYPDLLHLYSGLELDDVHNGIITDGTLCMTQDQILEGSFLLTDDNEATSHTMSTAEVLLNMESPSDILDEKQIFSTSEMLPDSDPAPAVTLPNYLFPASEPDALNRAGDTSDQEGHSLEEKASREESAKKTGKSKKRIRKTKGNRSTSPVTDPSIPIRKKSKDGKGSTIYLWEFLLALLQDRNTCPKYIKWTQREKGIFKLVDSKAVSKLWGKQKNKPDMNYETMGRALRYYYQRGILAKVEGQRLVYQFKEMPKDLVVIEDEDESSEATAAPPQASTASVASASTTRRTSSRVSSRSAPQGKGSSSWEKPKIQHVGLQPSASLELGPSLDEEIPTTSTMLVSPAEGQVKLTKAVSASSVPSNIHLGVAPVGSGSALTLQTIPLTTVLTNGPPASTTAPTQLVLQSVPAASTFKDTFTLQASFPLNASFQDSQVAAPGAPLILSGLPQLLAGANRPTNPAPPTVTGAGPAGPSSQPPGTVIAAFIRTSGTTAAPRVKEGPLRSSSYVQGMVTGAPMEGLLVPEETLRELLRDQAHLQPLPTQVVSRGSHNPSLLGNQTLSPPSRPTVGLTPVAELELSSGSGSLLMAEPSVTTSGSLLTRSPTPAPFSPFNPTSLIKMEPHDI", "conditions": "protein: recombinant; tags: N-terminal GST; dsDNA, one strand shown", "procedure,_shortened": "as §1"}, "[6]": {"target": "T3, ELK4 (Homo sapiens, UniProt P28324-2 1-405)", "T3 sequence": "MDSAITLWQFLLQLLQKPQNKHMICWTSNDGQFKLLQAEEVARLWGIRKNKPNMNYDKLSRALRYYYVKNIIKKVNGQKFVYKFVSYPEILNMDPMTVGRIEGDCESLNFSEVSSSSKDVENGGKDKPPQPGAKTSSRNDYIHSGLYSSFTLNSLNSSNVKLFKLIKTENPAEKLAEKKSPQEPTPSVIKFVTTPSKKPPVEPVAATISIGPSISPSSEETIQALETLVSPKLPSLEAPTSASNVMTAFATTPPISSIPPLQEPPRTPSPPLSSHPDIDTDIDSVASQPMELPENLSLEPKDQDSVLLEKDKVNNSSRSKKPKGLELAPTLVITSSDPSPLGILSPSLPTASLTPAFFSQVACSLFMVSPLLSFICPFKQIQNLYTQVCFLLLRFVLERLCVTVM", "conditions": "protein: recombinant; tags: N-terminal GST; dsDNA, one strand shown", "procedure,_shortened": "as §1"}, "[7]": {"target": "T4, ETV2 (Homo sapiens, UniProt O00321 1-342)", "T4 sequence": "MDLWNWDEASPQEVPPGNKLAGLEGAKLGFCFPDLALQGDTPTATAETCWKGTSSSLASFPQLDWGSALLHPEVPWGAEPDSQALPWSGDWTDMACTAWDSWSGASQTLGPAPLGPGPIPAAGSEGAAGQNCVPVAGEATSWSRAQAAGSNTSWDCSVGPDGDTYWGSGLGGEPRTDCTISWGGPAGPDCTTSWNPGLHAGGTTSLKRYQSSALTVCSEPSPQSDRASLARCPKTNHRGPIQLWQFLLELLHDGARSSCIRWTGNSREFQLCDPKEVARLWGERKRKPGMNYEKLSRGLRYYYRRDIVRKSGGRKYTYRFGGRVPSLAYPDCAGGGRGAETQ", "conditions": "protein: recombinant; tags: N-terminal GST; dsDNA, one strand shown", "procedure,_shortened": "as §1"}, "[8]": {"target": "T5, ELF3 (Homo sapiens, UniProt P78545 1-371)", "T5 sequence": "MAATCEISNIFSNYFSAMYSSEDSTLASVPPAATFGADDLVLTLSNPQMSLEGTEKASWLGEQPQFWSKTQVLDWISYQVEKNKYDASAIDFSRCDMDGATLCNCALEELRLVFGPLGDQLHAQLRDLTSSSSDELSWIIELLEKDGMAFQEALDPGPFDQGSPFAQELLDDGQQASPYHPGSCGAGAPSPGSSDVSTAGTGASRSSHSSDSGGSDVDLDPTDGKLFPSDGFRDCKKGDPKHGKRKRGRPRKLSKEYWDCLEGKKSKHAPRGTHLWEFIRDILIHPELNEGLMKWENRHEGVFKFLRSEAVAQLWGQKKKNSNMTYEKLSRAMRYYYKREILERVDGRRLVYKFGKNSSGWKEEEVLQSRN", "conditions": "protein: recombinant; tags: N-terminal GST; dsDNA, one strand shown", "procedure,_shortened": "as §1"}, "[9]": {"target": "CRX (Homo sapiens, UniProt O43186 1-299)", "sequence (O43186 whole entry)": "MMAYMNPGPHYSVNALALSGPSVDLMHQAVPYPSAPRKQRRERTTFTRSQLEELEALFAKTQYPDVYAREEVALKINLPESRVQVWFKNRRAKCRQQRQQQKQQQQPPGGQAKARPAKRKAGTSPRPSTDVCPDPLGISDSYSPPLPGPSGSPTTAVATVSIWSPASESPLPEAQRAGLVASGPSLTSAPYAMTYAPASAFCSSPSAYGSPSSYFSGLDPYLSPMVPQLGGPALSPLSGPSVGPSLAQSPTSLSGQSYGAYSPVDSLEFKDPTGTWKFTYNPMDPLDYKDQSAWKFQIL", "conditions": "protein: recombinant; tags: N-terminal GST; dsDNA, one strand shown", "procedure,_shortened": "as §1"}}}
{"sequence": "CATTAC", "values": [{"measurement": "binding signal", "setting": "[1]", "result": "1.12 fold enrichment (6-mer frequency, TF over GST control)"}, {"measurement": "binding signal", "setting": "[2]", "result": "1.13 fold enrichment (6-mer frequency, TF over GST control)"}, {"measurement": "binding signal", "setting": "[3]", "result": "1.02 fold enrichment (6-mer frequency, TF over GST control)"}, {"measurement": "binding signal", "setting": "[4]", "result": "1.05 fold enrichment (6-mer frequency, TF over GST control)"}, {"measurement": "binding signal", "setting": "[5]", "result": "1.1 fold enrichment (6-mer frequency, TF over GST control)"}, {"measurement": "binding signal", "setting": "[6]", "result": "1.17 fold enrichment (6-mer frequency, TF over GST control)"}, {"measurement": "binding signal", "setting": "[7]", "result": "1.22 fold enrichment (6-mer frequency, TF over GST control)"}, {"measurement": "binding signal", "setting": "[8]", "result": "1.08 fold enrichment (6-mer frequency, TF over GST control)"}, {"measurement": "binding signal", "setting": "[9]", "result": "1.18 fold enrichment (6-mer frequency, TF over GST control)"}]}
